Bioassay records as filed in PubChem BioAssay.
The list is not random: actives were taken first. Their share in the collection is about 15%.
ALOX12 inh – Primary qHTS assay for inhibitors of human arachidonate 12S-lipoxygenase (ALOX12): Round 2. AID 1671190, 2021. Potency, µM (highest dose often 108 µM), most hits filed as inhibitors. purified 12hLO, xylenol orange hydroperoxide absorbance. 1.1% of 580,000 active
Target sequence (P18054 whole entry, looked up): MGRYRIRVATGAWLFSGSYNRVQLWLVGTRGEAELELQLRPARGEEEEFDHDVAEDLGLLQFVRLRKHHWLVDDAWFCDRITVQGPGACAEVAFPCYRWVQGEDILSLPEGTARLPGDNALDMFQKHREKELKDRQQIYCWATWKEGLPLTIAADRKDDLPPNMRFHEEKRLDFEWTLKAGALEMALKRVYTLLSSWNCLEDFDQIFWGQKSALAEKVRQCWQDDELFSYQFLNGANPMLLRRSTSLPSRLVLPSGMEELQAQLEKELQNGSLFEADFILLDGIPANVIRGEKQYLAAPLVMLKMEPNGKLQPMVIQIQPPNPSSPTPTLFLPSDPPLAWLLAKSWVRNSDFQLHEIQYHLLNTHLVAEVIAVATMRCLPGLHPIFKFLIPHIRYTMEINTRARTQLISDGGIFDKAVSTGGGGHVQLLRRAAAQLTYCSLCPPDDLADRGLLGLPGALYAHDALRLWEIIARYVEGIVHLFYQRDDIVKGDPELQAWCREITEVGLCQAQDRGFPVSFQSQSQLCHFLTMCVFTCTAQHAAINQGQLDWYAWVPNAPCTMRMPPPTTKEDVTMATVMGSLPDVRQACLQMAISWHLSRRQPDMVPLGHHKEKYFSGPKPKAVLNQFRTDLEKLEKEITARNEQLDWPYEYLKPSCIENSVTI
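Purified human 12hLO (150 nM final) in 25 mM Hepes, 0.01% Triton X-100, pH 7.0 was preincubated 15 min at room temperature with compound. Then 40 uM arachidonic acid was added, 30 min. Hydroperoxide was read by Fe-XO absorbance ratio 573/405 nm.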
ELG1 repair inh – qHTS screen for small molecules that inhibit ELG1-dependent DNA repair in human embryonic kidney (HEK293T) cells expressing luciferase-tagged ELG1; HEK293T ELG1-luciferase reporter, luminescence, 16 h; DNA damage induced by 5-fluorouridine; Potency, µM (top dose mostly 46.1 µM), usual class: inhibitors; 2.3% of 330,000 active; AID 504467, 2011; note: nearly all actives have a fitted effect of over 55% in size
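5-Fluorouridine DNA damage + compound/DMSO, 2,000 cells/well, 16 h, 37 °C/5% CO2. ONE-Glo, 30 min RT, luminescence. Readout = decrease in reporter signal.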
DT40 TDP1 no CPT – qHTS for Inhibitors of human tyrosyl-DNA phosphodiesterase 1 (TDP1): qHTS in cells in absence of CPT; DT40 Tdp1-/- hTDP1 cells, no CPT, ATP luminescence, 48 h; Potency, µM (doses to about 46.2 µM), usual class: inhibitors; 15% of 420,000 active; AID 686978, 2013; note: nearly all actives have a fitted effect of over 55% in size
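Seeded 400 DT40-hTDP1 cells/well (vehicle DMSO, no 20 nM CPT); pinned compounds; ≥48 hr at 37 °C; CellTiter-Glo luminescence as viability measure.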
VP16 counter – VP16 counterscreen qHTS for inhibitors of ROR gamma transcriptional activity; Drosophila S2 Gal4-VP16 UAS-luciferase, luminescence, 20 h; Potency, µM (highest dose often 53.6 µM), hits mostly inhibitors; 3.5% of 310,000 active; AID 2546, 2010;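 note: Gal4-VP16 expression switched on by copper sulfate through the metallothionein promoter; nearly all actives have a fitted effect of over 50% in size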
RORgamma inh – qHTS for inhibitors of ROR gamma transcriptional activity; 5.4% of 310,000 active; Nuclear receptor ROR-gamma (Mus musculus), P51450; AID 2551, 2010; Drosophila S2 Gal4-RORgamma UAS-luciferase reporter, 20 h; Potency, µM (highest dose often 53.6 µM), most hits filed as inhibitors; note: nearly all actives have a fitted effect of over 60% in size
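Stably transfected Drosophila Schneider cells are the test system, with ROR gamma fused to Gal4 and luciferase under UAS control; luminescence is read after 20 hr of 700 uM copper sulfate induction at ambient temperature.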
DT40 TDP1 CPT – qHTS for Inhibitors of human tyrosyl-DNA phosphodiesterase 1 (TDP1): qHTS in cells in presence of CPT. chicken DT40 Tdp1-/-;hTDP1 cells + 20 nM CPT, ATP luminescence, 48 h. Potency, µM (titrated, usually from 46.2 µM), usual class: inhibitors. 12% of 420,000 active; note: nearly all actives have a fitted effect of over 55% in size
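Cell growth measured by CellTiter-Glo luminescence after a minimum 48 h, 37 C compound exposure with 20 nM CPT in Tdp1-knockout DT40 cells stably expressing hTDP1, seeded 400/well; qHTS titration format.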
Each line names hits and unclear results; the compound was inactive in the other large screens. Calls come from the whole dose curve; as a rule, active = well fitted curve in the direction sought with a large enough effect; inconclusive = small, poorly fitted or top-dose-only effect, or another doubt; inactive = no such curve, though single readings can be large; an effect the other way counts as inactive or inconclusive.

O=C1C[C@@H]2CCN(C3COC3)C[C@@H]2CCN1	none (no result: ELG1 repair inh, DT40 TDP1 no CPT, VP16 counter, RORgamma inh, DT40 TDP1 CPT)
Cc1nn(-c2ncnc3nc[nH]c23)c2c1C(c1c(Cl)cccc1Cl)SCC(=O)N2 (stereo unspecified)	none (no result: ELG1 repair inh, DT40 TDP1 no CPT, VP16 counter, RORgamma inh, DT40 TDP1 CPT)
Cc1cccc(CN2CCN(C(=O)Cc3n[nH]c(=O)c4ccccc34)CC2)c1	none (no result: ELG1 repair inh, DT40 TDP1 no CPT, VP16 counter, RORgamma inh, DT40 TDP1 CPT)
Cc1ccsc1C(=O)C1CCCN(Cc2sc(N(C)C)nc2Cl)C1 (stereo unspecified)	ELG1 repair inh inconclusive, DT40 TDP1 no CPT inconclusive, DT40 TDP1 CPT inconclusive
CN1CCN(Cc2ccc3ccccc3c2)CC1	none
O=C(C[C@@H]1CC[C@@H]2[C@H](COC[C@H](O)CN2Cc2cccc(C(F)(F)F)c2)O1)NCc1ccc(Cl)cc1	ALOX12 inh inconclusive, DT40 TDP1 no CPT 8.2µM, DT40 TDP1 CPT 12µM (no result: ELG1 repair inh, VP16 counter, RORgamma inh)
O=C1CO[C@H]2CN(Cc3ccccn3)C[C@H]2N1Cc1ccccn1	none (no result: ELG1 repair inh, DT40 TDP1 no CPT, VP16 counter, RORgamma inh, DT40 TDP1 CPT)
CN(Cc1ccccc1)Cc1ccccc1OC(=O)N(C)C	RORgamma inh 1.4µM
O=C(Cn1cc(C(=O)c2ccccc2)c2ccccc21)Nc1ccc(Br)cc1	DT40 TDP1 no CPT 23µM, DT40 TDP1 CPT inconclusive (no result: ELG1 repair inh, VP16 counter, RORgamma inh)
CCCN(CCC)c1c([N+](=O)[O-])cc(S(N)(=O)=O)cc1[N+](=O)[O-]	ALOX12 inh inconclusive, DT40 TDP1 no CPT 31µM, VP16 counter inconclusive, DT40 TDP1 CPT inconclusive (no result: ELG1 repair inh)
O=C(CN1C(=O)CN=C(c2ccccc2F)c2cc(Cl)ccc21)Nc1ccccc1C(F)(F)F	none (no result: ELG1 repair inh, DT40 TDP1 no CPT, VP16 counter, RORgamma inh, DT40 TDP1 CPT)
CCOC(=O)C1(CCOc2ccccc2)CCN(Cc2ccc(C)s2)CC1	ELG1 repair inh inconclusive, DT40 TDP1 no CPT 7.3µM, VP16 counter inconclusive, DT40 TDP1 CPT inconclusive
Cc1cccc(CN2CCCC(C(=O)c3ccc(C(F)(F)F)cc3)C2)n1 (stereo unspecified)	DT40 TDP1 no CPT 18µM, VP16 counter 7.9µM, RORgamma inh 2.8µM, DT40 TDP1 CPT inconclusive
c1cncc(CN2CCNCC2)c1	none (no result: ELG1 repair inh, DT40 TDP1 no CPT, VP16 counter, RORgamma inh, DT40 TDP1 CPT)
CCOC(=O)C1(CCc2ccccc2)CCN(C2CCSCC2)CC1	DT40 TDP1 no CPT 6.5µM, DT40 TDP1 CPT 8.2µM
CC(=O)Nc1ccccc1OC(=O)N(C)C	none
Cc1ncc2c(n1)C[C@@H]1CC[C@H]2N1C(=O)NCc1ccccc1	none (no result: ELG1 repair inh, DT40 TDP1 no CPT, VP16 counter, RORgamma inh, DT40 TDP1 CPT)
CCCCN(CC)c1c([N+](=O)[O-])cc(C(F)(F)F)cc1[N+](=O)[O-]	none (no result: ALOX12 inh, ELG1 repair inh)
Cc1nc(-c2ccc(N(C)C)cc2)cc([C@H]2CN3CC[C@H]2C[C@@H]3CNCc2cccc(C#N)c2)n1	none (no result: ELG1 repair inh, DT40 TDP1 no CPT, VP16 counter, RORgamma inh, DT40 TDP1 CPT)
O=C(CCC(=O)N1C[C@H]2C[C@@H](C1)c1cccc(=O)n1C2)NCc1cccc(C(F)(F)F)c1	none
Cc1ccc(NC(=O)Cn2cc(C(=O)c3ccccc3)c3ccccc32)cc1	DT40 TDP1 no CPT inconclusive (no result: ELG1 repair inh, VP16 counter, RORgamma inh)
Cc1ccccc1CC(=O)N1CCN(C(C)c2nc(C3CC3)no2)CC1 (stereo unspecified)	none (no result: ELG1 repair inh, DT40 TDP1 no CPT, VP16 counter, RORgamma inh, DT40 TDP1 CPT)
O=C1CO[C@H]2CN(Cc3ccccc3)C[C@H]2N1Cc1ccccn1	none (no result: ELG1 repair inh, DT40 TDP1 no CPT, VP16 counter, RORgamma inh, DT40 TDP1 CPT)
CCOC(=O)C1(CCc2ccccc2)CCN(Cc2ccc3c(c2)OCCO3)CC1	DT40 TDP1 no CPT 26µM, DT40 TDP1 CPT inconclusive
O=C(C[N+]12CCC(CC1)C(CO)C2)c1ccc([N+](=O)[O-])cc1 (stereo unspecified)	ELG1 repair inh 9.2µM, DT40 TDP1 no CPT inconclusive
O=C(C[N+]12CCC(CC1)C(OC(=O)c1ccccc1)C2)c1ccc([N+](=O)[O-])cc1 (stereo unspecified)	ALOX12 inh inconclusive, ELG1 repair inh inconclusive, DT40 TDP1 no CPT inconclusive, DT40 TDP1 CPT inconclusive
CCOC(=O)C1(CCCc2ccccc2)CCN(C2CCCC2)CC1	DT40 TDP1 no CPT inconclusive, DT40 TDP1 CPT 18µM
CCCCCCOc1ccc(CN2CCN(C)CC2)cc1	ELG1 repair inh inconclusive, DT40 TDP1 no CPT 18µM, DT40 TDP1 CPT 18µM
